The source of these data is PubChem BioAssay (Tox21).

Inconclusive results are not listed. Calls of active or inactive are those of the source. The call rests on the fitted dose curve; in most records, active means well fitted activation curve with a large enough effect in the signal ratio in the repeat runs (not every such curve was filed as active); inconclusive means weak or mixed curves, or effect the other way; inactive means flat fitted curve, though single readings scatter; the % refers to the signal ratio.
On the % scale 0 is the no-effect control and ±100 the full control effect.

A short description of the assay: qHTS assay to identify small molecule agonists of the endoplasmic reticulum stress response signaling pathway (AID 1159516). The conditions noted are these: ESRE-bla HeLa, ER stress beta-lactamase reporter, 5 h; series mostly up to 61 µM; activation: at the top concentration. An excerpt:
National Center for Advancing Translational Sciences [NCATS]
NIH Chemical Genomics Center [NCGC]
U.S. Environmental Protection Agency [EPA]
National Institutes of Environmental Health Sciences [NIEHS]
National Toxicology Program [NTP]
U.S. Food and Drug Administration [FDA]
Endoplasmic Reticulum (ER) plays an important role in cellular signaling, protein folding/maturation, stress response, lipid biosynthesis, calcium storage and release etc. Under stress conditions, proteins in ER misfold or unfold, and leading to the expression of ER stress responsive genes. ER stress has been associated with a variety of pathophysiological conditions such as cancer, inflammation, neurodegenerative diseases, diabetes, ischemic heart disease etc. To identify the compounds that induce ER stress response, an ER stress reporter cell line, CellSensor ESRE-bla HeLa (Life Technologies, Carlsbad, CA) containing a beta-lactamase reporter gene under control of the Endoplasmic reticulum Stress Response Element (ESRE) was used to screen Tox21 10K compound library.
Tox21 Assay Protocol Summary:
ESRE-bla HeLa cells were dispensed at 1,500 cells/6 uL of assay medium per well into black wall/clear-bottom 1536-well plates using a Multidrop Combi (ThermoFisher Scientific, Waltham, MA) dispenser. After the assay plates were incubated at 37 C and 5% CO2 for an overnight, 23 nL of compounds dissolved in DMSO, positive controls or DMSO only was transferred to the assay plate by a Pintool station (Kalypsys, San Diego, CA). The assay plates were incubated at 37 C and 5% CO2 for 5 hr. One uL of LiveBLAzer B/G FRET substrate (Life Technologies) was added using a Flying Reagent Dispenser (Aurora Discovery, San Diego, CA) and the plates were incubated at room temperature for 2 hr. Fluorescence intensity (405 nm excitation, 460 nm and 530 nm emissions) was measured using an Envision plate reader (PerkinElmer, Shelton, CT).
Background: Quantitative high-throughput screening tests each substance at several concentrations.
Regarding `CC(C)(O)c1ccc(CNC(=O)c2cccnc2Oc2ccc(F)cc2)cc1`, the “activation” value was -1.25% (inactive).

`O=P(O)(OCc1ccccc1)OCc1ccccc1`: the “activation” value was -0.227% (inactive).

Turning to `CCCNCC(O)COc1ccccc1C(=O)CCc1ccccc1` (stereo not given), the “activation” value is -0.164% (inactive).

In the case of `CCCCCCCCCCCC(=O)OC[C@@H](O)[C@H]1OC[C@H](OCCO)[C@H]1OCCO`, the “activation” value is -0.615% (inactive).

For the compound `O=C1OC(=O)C2C3C=CC(C3)C12` (stereo not given), the “activation” value was -3.54% (inactive).

With `Nc1ncn([C@H]2C[C@H](O)[C@@H](CO)O2)c(=O)n1`, the “activation” value was 0.582% (inactive).

Regarding `Cc1oc2c(NC(=O)c3c(Cl)cccc3Cl)cccc2c1C(C)(C)O`, the “activation” value is 4.32% (inactive).

In the case of `O=C(O)c1ccco1`, the “activation” value was -0.128% (inactive).

As for `CCCCC1=NC2(CCCC2)C(=O)N1Cc1ccc(-c2ccccc2-c2nn[nH]n2)cc1`, the “activation” value was -0.0819% (inactive).

As to `CCCCCCCC/C=C\CCCCCCCC(=O)OCC`, the “activation” value is -1.05% (inactive).

In the case of `CC1CCC(=O)C1=O` (stereo not given), the “activation” value was -0.0247% [at 78.8 µM] (inactive).

Consider `CN(C)CCN(Cc1ccsc1)c1ccccn1`, for which the “activation” value was 0.164% (inactive).

On to `CCC(Cl)CCC(Cl)C(Cl)CC(Cl)C(Cl)C(Cl)CCl` (stereo not given), for which the “activation” value was 0.417% (inactive).

Take `CN(C)CCN(Cc1ccccc1)c1ccccn1`: the “activation” value was -1.34% (inactive).

`O=C1CCC(=O)O1`: the “activation” value is -4.38% [at 78.8 µM] (inactive).

Regarding `CC(C)CC(=O)C1C(=O)c2ccccc2C1=O`, the “activation” value was -6.78% (inactive).

On to `O=C(NCCO[N+](=O)[O-])c1cccnc1`, for which the “activation” value was 0.0546% (inactive).

For `CN(C)c1ccc(/C=C/c2ccc([N+](=O)[O-])cc2)cc1`, the activation was -8.84% [at 6.95 µM] (inactive).

For `CCCCCCCC#N`, the “activation” value was -8.73% (inactive).

As to `CCCCCCCCO[C@@H]1O[C@H](CO)[C@@H](O)[C@H](O)[C@H]1O`, the “activation” value was -1.07% (inactive).

In the case of `c1ccc(CNCCNCc2ccccc2)cc1`, the “activation” value is 0.71% (inactive).

Take `CCCCC(CC)COC(=O)COc1ccc(Cl)cc1Cl` (stereo not given): the “activation” value was -0.457% [at 78.8 µM] (inactive).

For the compound `CCOC(=O)c1cccnc1`, the “activation” value is 2.53% (inactive).

With `COc1ccc(C)cc1[N+](=O)[O-]`, the “activation” value was -2.8% [at 78.8 µM] (inactive).

With `CC(C)OC(=O)C(C)N(C(=O)c1ccccc1)c1ccc(F)c(Cl)c1` (stereo not given), the “activation” value was -5.29% (inactive).

In the case of `O=[N+]([O-])c1ccc2[nH]ncc2c1`, the “activation” value is -4.03% (inactive).

Turning to `CCN(CC)c1ccc2c(-c3ccccc3C(=O)O)c3ccc(=[N+](CC)CC)cc-3oc2c1`, the “activation” value is -4.11% (inactive).

On to `O=C(OCCCCCCOC(=O)c1ccccc1)c1ccccc1`, for which the “activation” value is -6.59% (inactive).

Consider `CCCCC`, for which the “activation” value is -0.386% (inactive).

Turning to `O=C1C(O)=C(O)C(=O)C(O)=C1O`, the “activation” value was -0.486% (inactive).

Take `CCCCCC[C@@H](O)C/C=C\CCCCCCCC(=O)OC`: the “activation” value is -0.224% [at 78.8 µM] (inactive).

`COc1ccnc(CS(=O)c2nc3ccc(OC(F)F)cc3[nH]2)c1OC` (stereo not given): the “activation” value is -1% (inactive).

With `CC(=O)c1ccc2c(c1)N(CCCN(C)C)c1ccccc1S2`, the “activation” value was 0.869% (inactive).

Consider `CC(=O)[O][Al]`, for which the “activation” value was -2.22% [at 78.8 µM] (inactive).

Take `O=C1[C@H]2CCCC[C@H]2C(=O)N1CCCCN1CCN(c2nsc3ccccc23)CC1`: the “activation” value was 0.0521% (inactive).

`CCC(CC)Nc1ccc(C)c(C)c1`: the “activation” value is -0.746% (inactive).

With `CN(Cc1ccc(C(C)(C)C)cc1)Cc1cccc2ccccc12`, the “activation” value was -0.0546% (inactive).

In the case of `CC(COCCO)OCCO` (stereo not given), the “activation” value is 3.54% (inactive).

With `CN1C[C@H]2c3ccccc3Oc3ccc(Cl)cc3[C@@H]2C1`, the “activation” value was 6% (inactive).

For the compound `COc1ccc2cccc(CCNC(C)=O)c2c1`, the “activation” value was 0.0176% (inactive).
